D2 PAM-1: human D2 receptor positive allosteric modulation. P14416. DiscoveRx D2 beta-arrestin cells, luminescence, 90 min; 100% = 57 uM dopamine signal. potentiation, % (test concentration not listed). hit rate 0.23% among 360,000; in the data active = potentiation above about 50%
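PathHunter D2 cells, attached overnight at 37 deg C, received compound in DMSO plus dopamine at EC20 (50 nM final) for 90 min at 37 deg C. Beta-arrestin recruitment was read as luminescence after 1 h with detection reagent at ambient temperature.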
D2 ag-1: D2 dopamine receptor (human) agonism | P14416 | HEK293 T-REx D2 cells, calcium flux agonist mode | activation, % at 2 µM | hit rate 0.53% among 340,000;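 active = activation over 3 SD above normal in the single-dose calcium agonist read, cut at about 30% in these data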; also: 0% is about no effect
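Tetracycline-induced HEK293 Trex cells with D2 receptor force-coupled to calcium signaling, plated overnight at 30 C and loaded with no-wash calcium dye. Calcium flux read kinetically for 180 s after compound addition; responses flag agonists.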
D2 ag-2: human D2 receptor agonism in beta-arrestin assay. P14416. DiscoveRx PathHunter D2 beta-arrestin, luminescence, 90 min; 100% = 57 uM dopamine signal. activation, % (no concentration beside the values). hit rate 0.084% among 360,000. AID 624465; in the data active = activation above about 40%
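DiscoveRx PathHunter D2 beta-arrestin cells (2,100/well) attached overnight, then compound-stimulated 90 min at 37 C in HBSS/10 mM HEPES/0.1% Tween-20 buffer; beta-galactosidase complementation read by luminescence after 1 h at ambient temperature. Dopamine 57 uM final (EC100) as control.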
D2 antagonist: antagonizes the human D2 dopamine receptor; P14416; HEK293 TREx D2 cells, calcium flux, dopamine EC80; inhibition, % at 10 µM; hit rate 2% among 340,000; in the data active = inhibition above about 30%; inactive = below that, where a call was filed; also: 0% is about no effect
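In this primary screen, negative modulation is detected by tracking calcium flux after an EC80 dopamine challenge in inducible HEK293 T-REx D2 cells preexposed to test compound for 180 s.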
D2 PAM-2: positive allosteric modulators of human D2 dopamine receptor; P14416; HEK293 T-REx D2, calcium flux, EC20 dopamine potentiation; potentiation, % at 10 µM; hit rate 0.34% among 340,000; AID 485347;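 active = potentiation over 3 SD above the plate norm, cut at about 30% in these data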; also: 0% is about no effect
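Potentiation of an EC20 dopamine calcium response measured kinetically over 180 s, after a preceding 180 s compound-only read flagging agonists. Cells: inducible Hek293 Trex D2 line, 4000/well, cultured overnight at 30 C before dye loading.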
D3 arrestin ag: activates human D3 dopamine receptor beta-arrestin recruitment | shares compounds with D2 ag-1 | hit rate 4% among 2,300 | Potency, µM (titrated, usually from 76.9 µM), for inactives: at the top dose activation, usual class: activators | DiscoveRx D3 beta-arrestin cells, luminescence, 90 min;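 also: potency is read from the fitted curve at half-maximal effect; 100% = dopamine control response; nearly all actives have a fitted effect of over 70% in size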
Target sequence (P35462 whole entry, looked up): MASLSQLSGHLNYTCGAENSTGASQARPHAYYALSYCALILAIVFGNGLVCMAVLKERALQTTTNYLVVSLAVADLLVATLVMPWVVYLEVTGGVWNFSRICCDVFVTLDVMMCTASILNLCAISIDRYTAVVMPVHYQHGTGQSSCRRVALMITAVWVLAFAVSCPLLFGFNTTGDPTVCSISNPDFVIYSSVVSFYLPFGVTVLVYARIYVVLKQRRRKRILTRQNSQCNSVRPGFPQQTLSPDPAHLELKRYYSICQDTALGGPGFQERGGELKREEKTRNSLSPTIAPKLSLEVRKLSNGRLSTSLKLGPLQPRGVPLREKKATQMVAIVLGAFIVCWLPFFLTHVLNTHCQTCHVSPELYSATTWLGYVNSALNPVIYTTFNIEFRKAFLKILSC
D2 ag-3: D2 receptor agonism, beta-arrestin counterscreen; hit rate 5.9% among 2,300; Potency, µM (series often up to 76.9 µM), without a hit: at the highest dose activation, most hits filed as activators; AID 720507; DiscoveRx PathHunter D2 beta-arrestin, luminescence, 90 min; response scale: percent relative to full dopamine signal; shares compounds with D2 ag-1; also: potency is read from the fitted curve at half-maximal effect; % of control where 0% means no effect; nearly all actives have a fitted effect of over 70% in size
Starred values were filed as active, the others as inactive; ? = inconclusive; . = not tested or not shown; ! = not confirmed by another sample. Most compounds without a hit are left out; they make up all but 2.4% or so of the library. Unless noted, calls follow the shape of the dose curve; as a rule, active = well fitted activation curve with a large enough effect; inconclusive = small, poorly fitted or top-dose-only effect; inactive = flat fitted curve, though single readings scatter.

SMILES	D2 PAM-1	D2 ag-1	D2 ag-2	D2 antagonist	D2 PAM-2	D3 arrestin ag	D2 ag-3
COc1cccc(NC(=O)NNC(=O)CCc2ccc(O)c(O)c2)c1	-24	52*	?	24	-17	7.9µM*	13%
CCOC(=O)N1CCC(N2CCN(c3ccccc3)CC2)CC1	9	45*	?	74*	-11	?	?
CC1=C(C(=O)N(C(C)C)C(C)C)CC(CC(=O)NC2CCCCC2)C(=O)N1Cc1ccc(C(C)(C)C)cc1 (configuration not stated)	-9	.	-8	.	.	.	.
CC1(C)CC(=O)C=C(c2ccc3ccccc3c2)C1	-8	.	0	.	4	-2%	3%
CCOC(=O)[C@H]1[C@H]2COc3cc(OC)ccc3[C@@H]2N2C(=O)CN(CC3CCCO3)C(=O)[C@@]12C (some centres not stated)	-10	0	-4	18	-7	.	.
CN(/N=C/c1cc([N+](=O)[O-])ccc1O)c1ccccc1	-18	3	-8	7	3	.	.
CC1CCC(NCCNC(=O)c2ccco2)CC1 (configuration not stated)	-15	68*	-5	14	-22	-18%	-7%
COc1ccccc1N(CC(=O)NCCSCc1ccc(C)cc1)S(=O)(=O)c1ccccc1	1	2	4	25	14	-3%	6%
CC(=O)c1cc2c(C)c(C(=O)c3ccccc3)oc2cc1O	-27	36*	-3	-9	-10	1%	-2%
COC(=O)c1ccc(/C=N\NC(=O)CC(=O)NCCc2ccccc2)cc1	-3	0	-3	-13	-8	.	.
C=CCC1NCCc2c(Br)cccc21 (configuration not stated)	-11	47*	4	29	-16	-15%	0%
Cc1ccccc1C(=O)OCc1cc(=O)n2c(C)csc2n1	.	0	.	.	.	.	.
CC1CN(C(=O)c2ccccc2OCc2ccc(Cl)cc2Cl)CC(C)O1 (configuration not stated)	-2	0	-3	-15	-6	-7%	-2%
CCOC(=O)c1ccc(-c2c(-c3cc(OC)c(OC)c(OC)c3)noc2C)cc1F	-14	0	1	16	3	.	.
C(#Cc1ccccc1)CN1CCN(c2ccccn2)CC1	-10	45*	5	20	-17	10%	11%
C=CC[C@]12CCc3ccccc3C1N(c1ccc(C(=O)OCC)cc1)C2=O (some centres not stated)	-6	0	-3	-11	3	-7%	-4%
CCN(C(=O)c1cccc(S(=O)(=O)N2CCc3ccccc32)c1)C1CCS(=O)(=O)C1 (configuration not stated)	-3	0	-1	-5	-4	.	.
COc1cccc(NC(=O)CCN2CCN(c3ccccc3F)CC2)c1	-8	76*	?	77*	-24	?	?
Cc1cc(C)c(C)c(OCC(O)CN2CCN(c3ccccn3)CC2)c1 (configuration not stated)	-3	66*	48*	92*	-29	4µM*	4µM*
O=C(O)c1ccccc1-c1ccccc1C(=O)Nc1ccccc1	16	-1	0	19	3	.	.
N#Cc1ccc(C2=CC(=O)C[C@H](c3ccc(F)cc3)C2)cc1	-13	0	1	-11	8	3%	1%
COc1cccc(-n2cc(CN(C)Cc3nc(Cc4cccc(F)c4)no3)cn2)c1	-3	16	6	-3	-3	4%	1%
COc1ccccc1NC(=O)c1ccc(S(=O)(=O)N2CCC(C)CC2)cc1	5	0	3	28	-7	.	.
O=C(CC1SC(=NCC2CCCO2)NC1=O)Nc1cc([N+](=O)[O-])ccc1Cl (configuration not stated)	-15	2	0	0	-14	.	.
CCc1cccc(NC(c2ccccc2)c2nnc(-c3ccccc3F)o2)c1 (configuration not stated)	.	0	.	.	-8	.	.

Assay outcomes (PubChem)
